CYP2C9 activ: human CYP2C9 activators, primary screen, biochemical, luminescence | actives 1.4% (n = 96,000) | recombinant CYP2C9, luciferin-H conversion; stronger effect = higher value; factor 1 = untreated enzyme, 0 = blocked | activation factor at 5 µM;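 active = activation factor of 2 or more for CYP2C9 at a 5 µM dose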;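 note: 0 = sulfaphenazole-blocked wells and 1 = vehicle-only wells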
D1 mod: D1 CRE-luciferase signal change, two-sided – cell-based, HEK293 D1, dopamine EC30, D1 allosteric modulator project, primary screen. B-score at 10 µM. AID 641, 2007. D(1A) dopamine receptor (Homo sapiens), P21728. actives 5.9% (n = 58,000). dopamine EC30 potentiation; actives deviate in either direction;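 active = luminescence count or its row- and column-corrected plate score outside the 99.7% band of the plate's sample wells, on either side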
Target sequence (P21728 whole entry, looked up): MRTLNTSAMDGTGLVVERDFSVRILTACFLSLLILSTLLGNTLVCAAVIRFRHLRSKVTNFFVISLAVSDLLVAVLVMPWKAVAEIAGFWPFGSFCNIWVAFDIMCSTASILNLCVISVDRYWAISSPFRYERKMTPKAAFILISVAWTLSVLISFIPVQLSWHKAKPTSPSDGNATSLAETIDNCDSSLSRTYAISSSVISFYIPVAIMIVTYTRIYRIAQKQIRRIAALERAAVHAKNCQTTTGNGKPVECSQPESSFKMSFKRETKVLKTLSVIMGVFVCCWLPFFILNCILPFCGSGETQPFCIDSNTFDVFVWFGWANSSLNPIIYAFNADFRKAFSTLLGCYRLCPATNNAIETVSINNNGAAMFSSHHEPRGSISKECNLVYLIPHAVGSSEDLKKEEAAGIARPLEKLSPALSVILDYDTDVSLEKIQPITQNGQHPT
CYP2C19 activ: human CYP2C19 activators, primary screen, biochemical, luminescence; recombinant CYP2C19, luciferin-H EGE luminescence; stronger effect = higher value; 0 = fully inhibited enzyme, 1 = untreated enzyme; activation factor at 5 µM; 96,000 tested, under 10 active; AID 1025, 2008;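 active = activation factor of at least 2 at 5 µM in the primary screen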;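 note: 0 = wells with 2.5 mM tranylcypromine and 1 = vehicle-only wells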
hDAT+cocaine: changed hDAT dopamine uptake under cocaine IC80, either direction, primary screen, cocaine antagonist project, cell-based, LLC-PK1 hDAT, [14C]-dopamine uptake, MLSMR; LLC-PK1 hDAT cells, [14C]-dopamine uptake with cocaine IC80; actives deviate in either direction; Sodium-dependent dopamine transporter (Homo sapiens), Q01959; actives 1.3% (n = 110,000); B-score at 10 µM;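 active = Z score or B-score, a plate-position-corrected score, falls beyond the plate's 99.7% confidence bounds, in either direction; inactive = both scores lie inside the 99.7% bounds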;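 note: scored against the spread of the other compound wells on the same plate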
CYP2C9 inhib: blockers of cytochrome P450 2C9 activity – biochemical, luminescence, ADME assay, primary screen. actives 20% (n = 96,000). inhibition, % at 5 µM. P11712. CYP2C9 Supersomes, luciferin-H conversion;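 active = blocking of liver enzyme CYP2C9 beyond about 50% at 5 µM, limit read from the data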
CYP2C19 inhib: blockers of cytochrome P450 2C19 activity – biochemical, luminescence, ADME assay, primary screen | inhibition, % at 5 µM | CYP2C19 Supersomes, luciferin-H EGE luminescence, 30 min | P33261 | AID 778, 2007 | actives 21% (n = 96,000);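 active = CYP2C19 inhibition above a set limit at 5 µM in the primary screen, cut at about 50% in these data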;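 note: plate controls were negative control wells for no effect and 2.5 mM tranylcypromine positive control for full effect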
* = called active by the depositor; . = no result given. Compounds with a hit are over-represented: about 28% of the library has one in this group of screens.

SMILES | CYP2C9 activ | D1 mod | CYP2C19 activ | hDAT+cocaine | CYP2C9 inhib | CYP2C19 inhib
O=C(CSCCO)Nc1cc(C(F)(F)F)ccc1Cl | 1.4 | -0.372 | 0.8 | 0.824 | -37.5 | 16.9
CC1Cc2ccccc2N1S(=O)(=O)c1cccc2nsnc12 (configuration not stated) | 0 | -0.19 | 0.2 | 0.00578 | 99.1* | 79.2*
Cc1cc(C(=O)OCC(=O)c2ccc(Br)s2)c(C)o1 | 0.7 | 0.0938 | 0.5 | . | 32.7 | 46.2
COc1ccc(S(=O)(=O)N2CCC(C(=O)N3CCCC3)CC2)cc1Cl | 0.8 | 0.487 | 0.1 | 0.0217 | 21.6 | 88.6*
C=CCn1c(=O)c2ccccc2n2c(SCC(=O)/C(C#N)=C(\C)N)nnc12 | 0.8 | -1.22 | 1.1 | 0.737 | 15.2 | -12.0
CS(=O)(=O)N1CCN(Cc2ccccc2C(F)(F)F)CC1 | 0.8 | -0.0266 | 0.3 | 0.122 | 18.4 | 73.3*
COc1ccc2[nH]c(=O)c(CN(CCO)S(=O)(=O)c3c(C)ccc4nsnc34)cc2c1 | 0.9 | . | 0.8 | 0.181 | 11.6 | 21.9
O=C(CCC(=O)NC1CCCCCC1)Nc1nnc(C(F)(F)F)s1 | 0.3 | . | 1 | 0.41 | 66.0* | -1.2
COCCN(Cc1cc2cc3c(cc2[nH]c1=O)OCO3)C(=O)c1cccs1 | 0.9 | . | 0.7 | -0.0485 | 5.1 | 34.2
O=C(NCc1ccccc1)c1noc2c1CCCC2 | 1.1 | -0.813 | 1 | 0.477 | -5.4 | 1.7
COc1ccc(C2/C=C\CNCC(=O)N2Cc2ccc(F)cc2)cc1 (configuration not stated) | . | . | . | -1.19 | . | .
CCOc1ccc(NC(=O)CC2C(=O)N(c3ccccc3)C(=S)N2Cc2ccccn2)cc1 (configuration not stated) | 1 | . | 0.5 | 0.259 | 4.3 | 46.8
CCN(CC)C(=O)c1cnn(-c2ccccc2)c1NC(=O)c1ccccc1F | . | . | . | 0.882 | . | .
O/N=C/c1cc(Cl)ccc1OCc1ccccc1Cl | 0.4 | . | 0.8 | 1.14 | 60.8* | 20.6
CCCC(=O)Nc1cc(-c2nn(C)c(=O)c3ccccc23)ccc1N1CCCCC1 | . | -0.0859 | . | -0.129 | . | .
COc1ccc(-c2nc(C#N)c(N3CCCCCC3)o2)cc1 | 0.5 | 2.06 | 0.9 | 0.839 | 50.2* | 10.3
CCCCOC(=O)CCc1nc2ccccc2[nH]c1=O | 0.7 | . | 0.3 | 0.31 | 30.7 | 73.4*
Cc1ccc(C)n1-c1cccc(C(=O)O)c1 | 0.9 | 0.705 | 0.9 | 0.135 | 8.8 | 8.8
O=C(Cn1cnc2ccccc2c1=O)Nc1ccc2c(c1)OCCO2 | 0.8 | -0.505 | 1.1 | 0.537 | 21.2 | -6.1
CC(=O)N1c2c(cc(Br)cc2S(=O)(=O)N2CCN(c3ccccn3)CC2)CC1C (configuration not stated) | 0.3 | 2.33 | 0.7 | 1.43 | 67.1* | 31.4
Cc1cc(C(=O)NCc2cccs2)n(-c2ccccc2)n1 | 0.4 | 1.41 | 0.5 | 0.409 | 59.3* | 48.5
N#CC1(c2nc3ccccc3[nH]2)CC1c1ccc2c(c1)OCO2 (configuration not stated) | 0.4 | -0.927 | 0.1 | 0.32 | 64.0* | 91.9*
CCOC(=O)CSc1nnc(CNC(=O)c2ccc(OC)cc2)n1C1CCCCC1 | 0.9 | -0.911 | 0.2 | 0.314 | 14.9 | 75.1*
CC(C)(Oc1ccc(Cl)cc1)C(=O)NCc1ccco1 | 0.5 | . | 0.9 | -0.0265 | 51.6* | 11.4
COc1ccc(Cl)cc1NC(=O)c1cnc2sccn2c1=O | 2.1* | 0.422 | 1 | -0.263 | -111.8 | 1.5
SMILES | CYP2C9 activ | D1 mod | CYP2C19 activ | hDAT+cocaine | CYP2C9 inhib | CYP2C19 inhib
Cc1ccc(/C=N/Nc2ncc(Cl)cc2Cl)s1 | 1.2 | . | 0.8 | -0.678 | -23.9 | 23.3
Cc1ccc(C(C(=O)NC(C)(C)C)N(Cc2cccs2)C(=O)c2csnn2)cc1 (configuration not stated) | . | . | . | 0.19 | . | .
CCCC(=O)n1nc(-c2ccc(OC)cc2)nc1N | 1 | 0.0285 | 0.5 | 0.612 | -1.1 | 53.3*
Cc1cc(C)c(NC(=O)COc2ccccc2C(=O)Nc2ccc3c(c2)oc2ccccc23)c(C)c1 | 0 | . | 0.6 | 0.00738 | 96.8* | 37.0
CCOC(=O)c1ccc(S(=O)(=O)N2CCC(C(=O)O)CC2)cc1 | 0.9 | . | 1 | -0.953 | 6.7 | -0.7
CCOC(=O)c1c(C)nc2sc(C(N)=O)c(N)c2c1-c1ccc(OC)cc1 | 0.6 | . | 1 | 0.541 | 36.2 | 1.7
CCOc1ccc(C2=CS/C(=C(\C#N)c3nnc4n3CCCCC4)N2CC)cc1 | 0.8 | -3.73 | 0.5 | 2.26 | 18.2 | 53.9*
CC1CN(C)C(C)CC1NCc1ccc2c(c1)OCO2 (configuration not stated) | 0.9 | 0.722 | 0.9 | -0.417 | 5.4 | 14.0
COC(=O)c1cc(Br)c(=O)n(-c2ccc(OC)cc2)c1 | 0.9 | 0.142 | 0.4 | . | 12.1 | 55.4*
COc1ccc(-c2nc(C#N)c(NCCc3ccccc3)o2)cc1OC | 0.1 | 2.66 | 0.2 | -0.0335 | 92.8* | 80.5*
COc1ccc(-c2cc(-c3ccc(Br)cc3)nc3ncnn23)cc1OC | 0.5 | . | 1.2 | 1.15 | 54.7* | -16.0
CC(C)(C)NC(=O)CSc1nccn1Cc1ccccc1 | 0.9 | 1.18 | 0.6 | -0.00887 | 12.5 | 44.4
Cc1cccn2c(=O)c3cc(C(=O)NCCCN4CCCC4=O)n(C)c3nc12 | 0.7 | 3.01 | 0.5 | 0.167 | 31.7 | 51.2*
O=C(O)C1CCCCC1C(=O)NC1CCCCC1 (configuration not stated) | 1.2 | 0.104 | 1.2 | -0.489 | -15.7 | -19.7
Cc1occc1C(=O)Nc1ccc(Br)cc1F | 0.8 | . | 0.5 | -1.52 | 23.7 | 50.5*
O=C(Oc1ccc(N(Cc2cccs2)C2=NS(=O)(=O)c3ccccc32)cc1)c1ccccc1F | 0 | . | 0.3 | 0.834 | 97.3* | 69.0*
CC(C)NCC(O)COc1ccc(CCOCC2CC2)cc1 (configuration not stated) | . | -0.888 | . | -0.718 | . | .
Cn1c(SCc2ccccc2)nnc1-c1ccncc1 | 0.7 | -0.798 | 0.1 | 0.313 | 34.0 | 90.8*
Cc1ccc(Cl)c(OCC(=O)NCc2ccco2)c1 | 1.4 | . | 0.7 | -0.291 | -38.5 | 31.5
COc1ccc(NC(=O)CN(C)S(=O)(=O)c2ccccc2)c([N+](=O)[O-])c1 | 0.7 | . | 0.8 | 0.645 | 25.9 | 16.0

Screening results (PubChem)
